According to the supplement of paper PMC6555819:

Columns and labels:
Assay in all cases: PBM binding z-score (relative to random genomic background probes); higher = stronger binding; sequences stand for … in GC…GCGATTGACAGCGTAGAATGAAGG
[1] = test system: FXR:RXRa (NR concentration 270 nM, RXRa partner concentration 90 nM)
In short: (§1)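 Ligand-free nuclear receptor dimers were applied to custom Agilent 4×180K protein-binding microarrays whose double-stranded probes carried direct-repeat seeds, single-nucleotide variants, half-site ablations and random human genomic background sequences in 34-nt variable regions. Incubation lasted 1 h. Binding z-scores were computed against the random background probes from regression-normalized fluorescence.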

[2] = test system: LXRa:RXRa (NR concentration 270 nM, RXRa partner concentration 90 nM)
In short: as §1

[3] = test system: LXRa homodimer (NR concentration 270 nM)
In short: as §1

[4] = test system: LXRb:RXRa (NR concentration 270 nM, RXRa partner concentration 90 nM)
In short: as §1

[5] = test system: LXRb homodimer (NR concentration 270 nM)
In short: as §1

[6] = test system: PPARa:RXRa (NR concentration 270 nM, RXRa partner concentration 90 nM)
In short: as §1

[7] = test system: PPARg:RXRa (NR concentration 180 nM, RXRa partner concentration 90 nM)
In short: as §1

[8] = test system: PPARg:RXRa 270nM:90nM, anti-RXR (NR concentration 270 nM, RXRa partner concentration 90 nM)
In short: as §1

[9] = test system: PPARg:RXRa 30nM:10nM, anti-RXR (NR concentration 30 nM, RXRa partner concentration 10 nM)
In short: as §1

[10] = test system: PPARg:RXRa 90nM:30nM, anti-RXR (NR concentration 90 nM, RXRa partner concentration 30 nM)
In short: as §1

Sequence	PBM binding z-score [1]	PBM binding z-score [2]	PBM binding z-score [3]	PBM binding z-score [4]	PBM binding z-score [5]	PBM binding z-score [6]	PBM binding z-score [7]	PBM binding z-score [8]	PBM binding z-score [9]	PBM binding z-score [10]
TCTCGGCGGACACGAAGGTCAGAGCTTTCCAGAG	0.592	0.668	0.198	0.454	-1.37	1.5	0.0295	1.04	1.16	1.08
CGTCCAAGTTCAAGGTAACGTAACAGAAAGCAGC	2.88	2.37	0.562	1.53	0.319	2.68	1.17	1.4	0.382	1.04
TCGAGTAGGTTAGGGGCATTCGGAATGGCGTCGA	0.123	0.347	-0.32	0.736	-0.712	1.06	0.477	2.22	1.15	1.51
CGAACTAGGTCATCCAGGACGGTGAATACATTGA	4.05	2.29	0.0785	1.64	-0.427	4.85	7.27	6.3	3.61	5.41
GCTGCTAGGTCAGGTTTGTCAGCTAACGGGTACG	0.8	0.465	-0.141	0.304	-0.389	0.943	0.265	0.692	-0.284	0.389
TCTTGTACATCAAGCAGGTTAAGAAAGCCTGAGT	0.785	0.852	-0.0231	0.861	0.106	1.05	-0.153	1.37	3.03	2.18
TCATATATGTAATACAGGTGAAAGTCGGCATCTA	0.656	0.799	0.168	0.857	0.395	2.14	2.09	3.12	3.65	3.4
CCGAGTAGGTTATGGGGCATCCAGGCAACGGTGA	0.103	0.375	-0.312	0.332	-0.509	2.36	3.95	4.52	1.97	4.17
ATCGAAAGGTCGACGAGGTGAGTCTACACCGTTT	4.73	3.39	-0.244	2.47	0.381	4.55	2.93	3.2	0.846	1.9
GTACCAAGGTGAATAGGTCGTTGAAGAGTAGGCG	1.03	0.815	0.077	0.828	-0.492	2.34	1.56	2.06	0.379	1.17
CGAAATAGGTCAGAACAGGACAGTGAAGGATGAT	2.81	2.42	0.564	1.63	0.228	3.89	4.52	4.6	2.18	3.59
CGAACTAGGTCAAGGTCAAAGTCGGTTTGTGCCA	6.55	5.52	3.7	4.39	1.14	5.86	9.77	7.93	6.78	8.09
CGTCCAAGGTCAATGCCAGGTCAGTGAAAGCATT	7.1	5.52	3.08	4.42	1.04	5.11	4.05	4.59	1.16	3.45
GCTATTAGTTGAGAGGGCAACCGAATGATTCTCG	0.249	0.428	0.355	0.434	-0.23	1.38	1.03	2.25	0.553	1.53
TGAATGAGGTTATAAGATCAGGGCACGTTGCAAA	1.49	1.49	0.117	1.32	0.0684	2.9	1.62	1.95	0.914	1.63
GCTTGTAGATCAAGGTTAAGGAAGACTAAGCTAA	0.0551	0.428	-0.182	0.363	-0.628	1.68	1.05	2.33	0.604	1.48
CCTAGCAGGCCAATCTGGGTCAATCAAGGCTTGA	0.324	1.22	-0.656	0.742	-1.17	3.09	1.49	1.95	-0.105	1
TCTTGTAGATAAACAGGAGGTTAAGAAAGATCGA	0.162	1.13	0.276	1.01	-0.398	1.27	0.346	1.3	2.82	1.89
GCTCGGAGGACAAGGTGAGAGCTTTGTCCGTAGA	-0.399	-0.339	-1.2	-0.463	-1.12	-0.0348	-0.809	-0.0501	-1.12	-0.422
CGTCCAAGGTCAGAGATGTCAGTGAATGCCGAGT	4.67	2.73	0.142	1.82	-0.161	3.59	2.24	2.19	0.132	1.04
ATATGTAGGTTACATCCGGGTCATTAAGGCTATG	2.39	4.11	1.5	3.09	0.566	4.35	6.02	5.08	2.66	4.28
AAAGACAGGTGATGAAGGTAACTCAGGCTATCAT	-0.191	-0.0472	0.0332	0.0714	-0.0721	0.593	0.785	0.567	0.567	0.473
TAGCCGAGGTCATGGGCCAGTATACCACGCGAAC	7.63	5.96	0.925	4.99	0.79	6.28	7.45	7.21	3.43	5.67
